# Columns and labels:
# Experiment in all cases: yeast three-hybrid, YBZ-1, SC-Leu-His + 0.5 mM 3-AT, 4 days
# Conditions in all cases: tags: N-Gal4 AD-HA kept; label: inside an RPR1-promoter hybrid RNA with tandem MS2 sites; ssRNA
# PUM1 PUF domain R1-RRS = PUM1 PUF domain R1-RRS (Homo sapiens, UniProt Q14671 828-1176, S863R;Q867S)
# Procedure, shortened: (§1)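 Sequencing with Illumina followed PCR amplification of the repeat regions from transformants grown four days on SC-Leu (input) or SC-Leu-His + 0.5 mM 3-AT (selection). The transformants were strain YBZ-1 with a LexA–MS2 coat fusion and a HIS3 reporter, carrying Pumilio-1 PUF domain libraries and matching RNA elements. The interaction score is the log change in variant frequency from input to selection, computed in log2 with a pseudocount of 1 for absent variants.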
# PUM1 PUF domain R1-KSL = PUM1 PUF domain R1-KSL (Homo sapiens, UniProt Q14671 828-1176, S863K;R864S;Q867L)
# Sequence of PUM1 PUF domain R1-KSL (Q14671 828-1176 S863K/R864S/Q867L): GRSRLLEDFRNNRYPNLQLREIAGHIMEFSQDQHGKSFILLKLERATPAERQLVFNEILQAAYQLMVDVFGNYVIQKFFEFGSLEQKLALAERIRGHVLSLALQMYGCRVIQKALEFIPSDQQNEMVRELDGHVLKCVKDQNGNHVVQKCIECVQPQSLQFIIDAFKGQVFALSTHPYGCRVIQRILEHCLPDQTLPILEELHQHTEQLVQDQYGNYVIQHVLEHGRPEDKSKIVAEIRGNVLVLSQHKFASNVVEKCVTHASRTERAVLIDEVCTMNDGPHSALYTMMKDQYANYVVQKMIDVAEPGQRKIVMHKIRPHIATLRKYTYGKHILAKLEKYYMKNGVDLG
# Procedure, shortened: as §1
# PUM1 PUF domain R3-QPS = PUM1 PUF domain R3-QPS (Homo sapiens, UniProt Q14671 828-1176, C935Q;R936P;Q939S)
# Sequence of PUM1 PUF domain R3-QPS (Q14671 828-1176 C935Q/R936P/Q939S): as the sequence (Q14671 828-1176 S863K/R864S/Q867L) above, with K36S, S37R, L40Q, C108Q, R109P, Q112S counted along it
# Procedure, shortened: as §1
# PUM1 PUF domain R3-RSL = PUM1 PUF domain R3-RSL (Homo sapiens, UniProt Q14671 828-1176, C935R;R936S;Q939L)
# Procedure, shortened: as §1
# PUM1 PUF domain R3-QRG = PUM1 PUF domain R3-QRG (Homo sapiens, UniProt Q14671 828-1176, C935Q;Q939G)
# Procedure, shortened: as §1
# PUM1 PUF domain R3-RAD = PUM1 PUF domain R3-RAD (Homo sapiens, UniProt Q14671 828-1176, C935R;R936A;Q939D)
# Procedure, shortened: as §1
# PUM1 PUF domain R5-GFM = PUM1 PUF domain R5-GFM (Homo sapiens, UniProt Q14671 828-1176, C1007G;R1008F;Q1011M)
# Sequence of PUM1 PUF domain R5-GFM (Q14671 828-1176 C1007G/R1008F/Q1011M): as the sequence (Q14671 828-1176 S863K/R864S/Q867L) above, with K36S, S37R, L40Q, C180G, R181F, Q184M counted along it
# Procedure, shortened: as §1
# PUM1 PUF domain R5-ERL = PUM1 PUF domain R5-ERL (Homo sapiens, UniProt Q14671 828-1176, C1007E;Q1011L)
# Procedure, shortened: as §1
# PUM1 PUF domain R3-FRW = PUM1 PUF domain R3-FRW (Homo sapiens, UniProt Q14671 828-1176, C935F;Q939W)
# Sequence of PUM1 PUF domain R3-FRW (Q14671 828-1176 C935F/Q939W): as the sequence (Q14671 828-1176 S863K/R864S/Q867L) above, with K36S, S37R, L40Q, C108F, Q112W counted along it
# Procedure, shortened: as §1
# PUM1 PUF domain R3-WFE = PUM1 PUF domain R3-WFE (Homo sapiens, UniProt Q14671 828-1176, C935W;R936F;Q939E)
# Procedure, shortened: as §1
# PUM1 PUF domain R8-RRN = PUM1 PUF domain R8-RRN (Homo sapiens, UniProt Q14671 828-1176, N1122R;Y1123R;Q1126N)
# Sequence of PUM1 PUF domain R8-RRN (Q14671 828-1176 N1122R/Y1123R/Q1126N): as the sequence (Q14671 828-1176 S863K/R864S/Q867L) above, with K36S, S37R, L40Q, N295R, Y296R, Q299N counted along it
# Procedure, shortened: as §1
# PUM1 PUF domain R4-CMV = PUM1 PUF domain R4-CMV (Homo sapiens, UniProt Q14671 828-1176, N971C;H972M;Q975V)
# Sequence of PUM1 PUF domain R4-CMV (Q14671 828-1176 N971C/H972M/Q975V): as the sequence (Q14671 828-1176 S863K/R864S/Q867L) above, with K36S, S37R, L40Q, N144C, H145M, Q148V counted along it
# Procedure, shortened: as §1
# PUM1 PUF domain R5-VHL = PUM1 PUF domain R5-VHL (Homo sapiens, UniProt Q14671 828-1176, C1007V;R1008H;Q1011L)
# Sequence of PUM1 PUF domain R5-VHL (Q14671 828-1176 C1007V/R1008H/Q1011L): as the sequence (Q14671 828-1176 S863K/R864S/Q867L) above, with K36S, S37R, L40Q, C180V, R181H, Q184L counted along it
# Procedure, shortened: as §1
# PUM1 PUF domain R5-KMW = PUM1 PUF domain R5-KMW (Homo sapiens, UniProt Q14671 828-1176, C1007K;R1008M;Q1011W)
# Procedure, shortened: as §1
# PUM1 PUF domain R6-FRI = molecular target: T1, PUM1 PUF domain R6-FRI (Homo sapiens, UniProt Q14671 828-1176, N1043F;Y1044R;Q1047I)
# T1 sequence: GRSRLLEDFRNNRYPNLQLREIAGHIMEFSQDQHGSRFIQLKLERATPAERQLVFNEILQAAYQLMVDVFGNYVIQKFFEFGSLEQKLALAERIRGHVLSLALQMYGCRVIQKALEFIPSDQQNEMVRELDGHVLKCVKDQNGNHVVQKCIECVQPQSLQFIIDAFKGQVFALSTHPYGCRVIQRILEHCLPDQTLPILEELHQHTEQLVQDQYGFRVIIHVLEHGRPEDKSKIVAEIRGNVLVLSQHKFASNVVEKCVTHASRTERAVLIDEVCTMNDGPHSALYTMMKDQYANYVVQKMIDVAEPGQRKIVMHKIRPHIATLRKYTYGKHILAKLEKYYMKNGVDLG
# Procedure, shortened: as §1
# PUM1 PUF domain R4-ALY = PUM1 PUF domain R4-ALY (Homo sapiens, UniProt Q14671 828-1176, N971A;H972L;Q975Y)
# Procedure, shortened: as §1
# PUM1 PUF domain R4-GNV = PUM1 PUF domain R4-GNV (Homo sapiens, UniProt Q14671 828-1176, N971G;H972N;Q975V)
# Sequence of PUM1 PUF domain R4-GNV (Q14671 828-1176 N971G/H972N/Q975V): as the sequence (Q14671 828-1176 S863K/R864S/Q867L) above, with K36S, S37R, L40Q, N144G, H145N, Q148V counted along it
# Procedure, shortened: as §1
# PUM1 PUF domain R4-QGG = PUM1 PUF domain R4-QGG (Homo sapiens, UniProt Q14671 828-1176, N971Q;H972G;Q975G)
# Sequence of PUM1 PUF domain R4-QGG (Q14671 828-1176 N971Q/H972G/Q975G): as the sequence (Q14671 828-1176 S863K/R864S/Q867L) above, with K36S, S37R, L40Q, N144Q, H145G, Q148G counted along it
# Procedure, shortened: as §1
# PUM1 PUF domain R5-KTV = PUM1 PUF domain R5-KTV (Homo sapiens, UniProt Q14671 828-1176, C1007K;R1008T;Q1011V)
# Procedure, shortened: as §1
# PUM1 PUF domain R7-RGQ = PUM1 PUF domain R7-RGQ (Homo sapiens, UniProt Q14671 828-1176, S1079R;N1080G;E1083Q)
# Procedure, shortened: as §1
# Sequence of PUM1 PUF domain R1-RRS (Q14671 828-1176 S863R/Q867S): as the sequence (Q14671 828-1176 S863K/R864S/Q867L) above, with K36R, S37R, L40S counted along it
sequence,measurement,setting,value
GGCUAGAACUAGUGGAUCCCCCGGCGCCCGGCGGCUCGAGCCCGGGUAAGUGUAAAUCGUCUGCAUGCCGCCGGGCGCCAUGCCUGCAGGUCGACUCUAGAAAACAUG,binding signal,PUM1 PUF domain R1-RRS,5.02 log2 enrichment (interaction score)
same,binding signal,PUM1 PUF domain R1-KSL,2.8 log2 enrichment (interaction score)
GGCUAGAACUAGUGGAUCCCCCGGCGCCCGGCGGCUCGAGCCCGGGUAAGUGUAAUUAGUCUGCAUGCCGCCGGGCGCCAUGCCUGCAGGUCGACUCUAGAAAACAUG,binding signal,PUM1 PUF domain R3-QPS,3.41 log2 enrichment (interaction score)
same,binding signal,PUM1 PUF domain R3-RSL,2.55 log2 enrichment (interaction score)
same,binding signal,PUM1 PUF domain R3-QRG,2.4 log2 enrichment (interaction score)
same,binding signal,PUM1 PUF domain R3-RAD,4.21 log2 enrichment (interaction score)
GGCUAGAACUAGUGGAUCCCCCGGCGCCCGGCGGCUCGAGCCCGGGUAAGUGUGAAUAGUCUGCAUGCCGCCGGGCGCCAUGCCUGCAGGUCGACUCUAGAAAACAUG,binding signal,PUM1 PUF domain R5-GFM,2.5 log2 enrichment (interaction score)
same,binding signal,PUM1 PUF domain R5-ERL,1.92 log2 enrichment (interaction score)
GGCUAGAACUAGUGGAUCCCCCGGCGCCCGGCGGCUCGAGCCCGGGUAAGUGUAAGUAGUCUGCAUGCCGCCGGGCGCCAUGCCUGCAGGUCGACUCUAGAAAACAUG,binding signal,PUM1 PUF domain R3-FRW,4.16 log2 enrichment (interaction score)
same,binding signal,PUM1 PUF domain R3-WFE,3.04 log2 enrichment (interaction score)
same,binding signal,PUM1 PUF domain R3-QRG,3.07 log2 enrichment (interaction score)
GGCUAGAACUAGUGGAUCCCCCGGCGCCCGGCGGCUCGAGCCCGGGUAAGUGUAAAUAGUCUGCAUGCCGCCGGGCGCCAUGCCUGCAGGUCGACUCUAGAAAACAUG,binding signal,PUM1 PUF domain R8-RRN,2.81 log2 enrichment (interaction score)
same,binding signal,PUM1 PUF domain R4-CMV,2.52 log2 enrichment (interaction score)
same,binding signal,PUM1 PUF domain R5-VHL,2.67 log2 enrichment (interaction score)
same,binding signal,PUM1 PUF domain R5-GFM,2.5 log2 enrichment (interaction score)
same,binding signal,PUM1 PUF domain R5-KMW,1.25 log2 enrichment (interaction score)
same,binding signal,PUM1 PUF domain R6-FRI,3.38 log2 enrichment (interaction score)
same,binding signal,PUM1 PUF domain R4-ALY,3.56 log2 enrichment (interaction score)
same,binding signal,PUM1 PUF domain R5-ERL,5.49 log2 enrichment (interaction score)
GGCUAGAACUAGUGGAUCCCCCGGCGCCCGGCGGCUCGAGCCCGGGUAAGUGUACAUAGUCUGCAUGCCGCCGGGCGCCAUGCCUGCAGGUCGACUCUAGAAAACAUG,binding signal,PUM1 PUF domain R4-GNV,1.41 log2 enrichment (interaction score)
same,binding signal,PUM1 PUF domain R4-CMV,1.08 log2 enrichment (interaction score)
same,binding signal,PUM1 PUF domain R4-QGG,1.65 log2 enrichment (interaction score)
GGCUAGAACUAGUGGAUCCCCCGGCGCCCGGCGGCUCGAGCCCGGGUAAGUGUAUAUAGUCUGCAUGCCGCCGGGCGCCAUGCCUGCAGGUCGACUCUAGAAAACAUG,binding signal,PUM1 PUF domain R4-GNV,2.92 log2 enrichment (interaction score)
same,binding signal,PUM1 PUF domain R4-CMV,3.68 log2 enrichment (interaction score)
same,binding signal,PUM1 PUF domain R4-QGG,2.98 log2 enrichment (interaction score)
GGCUAGAACUAGUGGAUCCCCCGGCGCCCGGCGGCUCGAGCCCGGGUAAGUGUCAAUAGUCUGCAUGCCGCCGGGCGCCAUGCCUGCAGGUCGACUCUAGAAAACAUG,binding signal,PUM1 PUF domain R5-KMW,3.19 log2 enrichment (interaction score)
same,binding signal,PUM1 PUF domain R5-KTV,2.38 log2 enrichment (interaction score)
same,binding signal,PUM1 PUF domain R5-ERL,3.87 log2 enrichment (interaction score)
GGCUAGAACUAGUGGAUCCCCCGGCGCCCGGCGGCUCGAGCCCGGGUAAGUCUAAAUAGUCUGCAUGCCGCCGGGCGCCAUGCCUGCAGGUCGACUCUAGAAAACAUG,binding signal,PUM1 PUF domain R7-RGQ,4.22 log2 enrichment (interaction score)
GGCUAGAACUAGUGGAUCCCCCGGCGCCCGGCGGCUCGAGCCCGGGUAAGUGUAAAUUGUCUGCAUGCCGCCGGGCGCCAUGCCUGCAGGUCGACUCUAGAAAACAUG,binding signal,PUM1 PUF domain R1-RRS,3.16 log2 enrichment (interaction score)
GGCUAGAACUAGUGGAUCCCCCGGCGCCCGGCGGCUCGAGCCCGGGUAAGUGUAAAUGGUCUGCAUGCCGCCGGGCGCCAUGCCUGCAGGUCGACUCUAGAAAACAUG,binding signal,PUM1 PUF domain R1-RRS,2.51 log2 enrichment (interaction score)
